Test results from PubChem BioAssay (NCATS).
Several values for one entry are separate records, joined by “and”; a condition that tells them apart may be missing. Identical values can stand only once. Records with an inconclusive call do not appear. Activity calls are given as the source filed them. Unless noted, calls follow the shape of the dose curve; as a rule, active = well fitted curve in either direction with a large enough effect (not every such curve was filed as active); inconclusive = small, poorly fitted or top-dose-only effect, or another doubt; inactive = flat fitted curve, though single readings scatter.

Experiments:
[1] = AP1 Signaling Pathway (AID 357);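 also: ME-180 reporter cells stimulated with EGF at its EC50 level; % is scaled to controls: 0 for no effect and ±100 for the full control effect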
In short: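 Beta-lactamase reporter under AP-1 response element, ME-180 background. Stimulus: EC50 EGF. Compound exposure 5 h, 37 °C. Detection: CCF4, 2.5 h RT, 460/530 nm. Values: AC50 from titration.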

[2] = NFAT Signaling Pathway (AID 444); conditions: Jurkat NFAT-bla M1, carbachol, beta-lactamase ratio, 5 h;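 also: carbachol stimulus at about its EC50 of 1 µM final; % is scaled to controls: 0 for no effect and ±100 for the full control effect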
In short: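 Jurkat cells with NFAT-driven β-lactamase reporter and co-expressed M1 receptor, stimulated with carbachol (final 1 uM, ~EC50), compound titration, 5 h at 37 °C. CCF4 loaded 1 h at RT; 460/530 nm ratio gave %activity and AC50.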

[3] = Stat Signaling Pathway (AID 446);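 also: ME-180 cervical cancer cells given 40 pM IL-6 alongside compound; SIE-controlled beta-lactamase reporter measured as 460/530 nm FRET emission ratio; % is scaled to controls: 0 for no effect and ±100 for the full control effect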
In short: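 Compound effects on IL-6-induced STAT reporter activity were measured in ME-180 cells. After overnight culture, cells were co-treated with 40 pM IL-6 for 5 hrs before beta-lactamase substrate loading at room temperature.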

[4] = biological target: Mitogen-activated protein kinase 10 (Mus musculus) (UniProt Q61831); assay: JNK3 AlphaScreen Assay (AID 530);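 also: kinase came from lysate of stimulated human HepG2 cells; signal reports phosphorylation of biotinylated GST-cJun 1-79 at Ser73 with 10 µM ATP; % is scaled to controls: 0 for no effect and ±100 for the full control effect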
In short: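 HepG2 lysate (IL-1b/TNFa pre-activated) + biotin-GST-cJun 1-79 + anti-pSer73 cJun; cpd titration, 15 min RT; ATP 10 uM start; Tris pH 7.6, MgCl2, DTT, vanadate; beads in EDTA buffer; AlphaScreen.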

[5] = biological target: Glucocorticoid receptor (Homo sapiens) (UniProt P04150); assay: GR-EFC Redistribution (AID 451; calls by dose curve; also: potency is read from the fitted curve at half-maximal effect); conditions: CHO-K1 GR-EFC translocation, beta-gal luminescence, 2 h
Glucocorticoid receptor (Homo sapiens), sequence (P04150 whole entry, looked up, the tested form may be a part): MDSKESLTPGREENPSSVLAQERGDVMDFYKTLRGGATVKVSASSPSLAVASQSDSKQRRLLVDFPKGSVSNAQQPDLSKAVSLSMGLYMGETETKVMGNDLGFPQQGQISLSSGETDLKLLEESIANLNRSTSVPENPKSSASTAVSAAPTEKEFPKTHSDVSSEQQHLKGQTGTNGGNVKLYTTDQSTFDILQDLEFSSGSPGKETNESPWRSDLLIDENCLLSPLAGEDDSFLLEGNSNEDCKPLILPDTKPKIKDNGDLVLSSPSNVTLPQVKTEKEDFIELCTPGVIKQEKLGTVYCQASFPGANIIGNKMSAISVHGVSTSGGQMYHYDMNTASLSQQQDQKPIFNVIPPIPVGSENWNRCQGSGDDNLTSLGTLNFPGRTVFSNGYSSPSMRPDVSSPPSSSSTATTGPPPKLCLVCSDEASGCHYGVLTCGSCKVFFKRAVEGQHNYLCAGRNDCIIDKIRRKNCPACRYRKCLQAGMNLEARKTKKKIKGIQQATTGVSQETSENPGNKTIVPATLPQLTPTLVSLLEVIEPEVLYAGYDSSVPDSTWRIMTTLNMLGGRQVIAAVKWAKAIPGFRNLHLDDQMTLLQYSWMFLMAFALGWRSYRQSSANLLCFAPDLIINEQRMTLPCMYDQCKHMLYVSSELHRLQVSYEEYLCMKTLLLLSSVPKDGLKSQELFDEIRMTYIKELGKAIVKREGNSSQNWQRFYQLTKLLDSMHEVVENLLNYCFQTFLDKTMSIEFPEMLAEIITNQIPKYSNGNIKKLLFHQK
In short: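 CHO-K1 cells expressing nuclear EA and GR-ED fragments of b-gal; compounds titrated up to 46 uM final, 2 h at 37 C. GR nuclear translocation read as complemented b-gal luminescence after 1 h RT detection.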

[6] = biological target: Glucocorticoid receptor (Homo sapiens) (UniProt P04150); assay: GR-GFP Redistribution (AID 450;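 active = compounds whose dose series gives a full or clear partial fitted curve of increased nuclear translocation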; also: potency is read from the fitted curve at half-maximal effect); conditions: U2OS GR-GFP nuclear translocation, laser cytometry, 2 h
[7] = Cell Viability - BJ (AID 421; calls by dose curve;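 also: potency is read from the fitted curve at half-maximal effect; cells exposed to compound for 40 hours at 37 °C before readout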); conditions: BJ fibroblast viability, qHTS
In short: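 Luminescent ATP signal (CellTiter-Glo, 20 min at room temperature) served as the read-out of viable BJ cells after 40 hours of compound treatment. Responses were scaled between DMSO and 100 uM tamoxifen, and AC50 values were obtained by Hill modeling.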

[8] = Cell Viability - Jurkat (AID 426;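 active = dose-dependent loss of cell ATP signal giving a full or clear fitted curve, ranked by lower potency value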;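 also: potency is read from the fitted curve at half-maximal effect; cells exposed to compound for 40 hours at 37 °C before ATP read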); conditions: qHTS
In short: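 Luminescent ATP read-out (CellTiter-Glo, 20 min at room temperature) after 40 hr compound exposure at 37 °C of Jurkat E6-1 cells, 5000/well. Decreased ATP taken as cytotoxicity; AC50 from standard Hill equation.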

[9] = Cell Viability - Hek293 (AID 427;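 active = compounds whose dose-response curve shows a full or clear partial loss of cell viability, called from curve shape rather than a numeric limit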;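 also: potency is read from the fitted curve at half-maximal effect; cells exposed to compound for 40 hours at 37 °C before reading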); conditions: qHTS
In short: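 Luminescent ATP read-out (CellTiter-Glo, 20 min RT) after 40 hr compound exposure at 37 °C in complete medium. Signal normalized to DMSO (basal) and 100 uM tamoxifen (100% inhibition); concentration-response fitted with the standard Hill equation to give AC50.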

[10] = Cell Viability - HepG2 (AID 433; calls by dose curve;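 also: potency is read from the fitted curve at half-maximal effect; potency for ATP loss meaning cytotoxicity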); conditions: qHTS
In short: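 Read-out is luciferase-based quantitation of cellular ATP as a measure of viable HepG2 cells after 40 h treatment at 37 °C. Signal decrease is scaled between DMSO-only and 100 uM tamoxifen controls, with AC50 fitted by the Hill equation.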

[11] = Cell Viability - MRC5 (AID 434; calls by dose curve;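 also: potency is read from the fitted curve at half-maximal effect; cells exposed to compound for 40 hours at 37 °C; potency reflects cytotoxicity seen as loss of intracellular ATP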); conditions: MRC5 lung fibroblast viability, qHTS
In short: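 ATP luminescence read-out (CellTiter-Glo, 20 min RT) after 40 hr, 37 °C compound exposure of 1500 MRC5 cells/well. Data normalized to DMSO (basal) and 100 uM tamoxifen (100% inhibition); AC50 from standard Hill equation.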

[12] = Cell Viability - SK-N-SH (AID 435; calls by dose curve; also: potency is read from the fitted curve at half-maximal effect); conditions: SK-N-SH neuroblastoma cell viability qHTS
In short: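 Luminescent ATP signal served as the viability read-out after 40 hours of compound treatment of human neuroblastoma SK-N-SH cells. Concentration-response data, scaled between DMSO and 100 uM tamoxifen, gave AC50 values by standard Hill modeling.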

[13] = Cell Viability - N2a (AID 540; active = well fitted curve in the direction sought with a large enough effect; an effect the other way counts as inactive or inconclusive;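 also: plate controls were DMSO alone for no effect and tamoxifen control for full effect; nearly all actives have a fitted effect of over 45% in size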); conditions: N2a mouse neuroblastoma cell viability; activity change, negative = cytotoxicity: at 92.2 µM (top of the series)
In short: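 N2a mouse neuroblastoma, 1500 cells/well, 5 hr settle; compound 40 hr, 37 °C; CellTiter-Glo 20 min RT; luminescence; Hill-fit AC50.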

[14] = Cell Viability - NIH 3T3 (AID 541; active = well fitted curve in the direction sought with a large enough effect; an effect the other way counts as inactive or inconclusive;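 also: plate controls were DMSO alone for no effect and tamoxifen positive control for full effect; nearly all actives have a fitted effect of over 25% in size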); conditions: NIH 3T3 cell viability, qHTS; activity change, negative = cytotoxicity: at 92.2 µM (top of the series)
In short: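 qHTS format; 40 hr compound exposure, 37 °C; CellTiter-Glo luminescence (cellular ATP) read-out after 20 min at RT. Decrease in ATP = cytotoxicity; AC50 from standard Hill fit.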

[15] = Cell Viability - HUV-EC-C (AID 542; active = well fitted curve in the direction sought with a large enough effect; an effect the other way counts as inactive or inconclusive; also: % is scaled to controls: 0 for no effect and ±100 for the full control effect; nearly all actives have a fitted effect of over 35% in size)
In short: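 Luminescent ATP read-out (CellTiter-Glo, 20 min room temperature) after 40 hr compound treatment of HUV-EC-C cells at 37 °C. Concentration-response data fitted with the standard Hill equation to give AC50; tamoxifen and doxorubicin served as positive controls.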

[16] = Cell Viability - H-4-II-E (AID 543; active = well fitted curve in the direction sought with a large enough effect; an effect the other way counts as inactive or inconclusive; also: % is scaled to controls: 0 for no effect and ±100 for the full control effect; nearly all actives have a fitted effect of over 35% in size)
In short: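 qHTS, rat hepatoma H-4-II-E, 1500 cells/well; 40 hr compound exposure, 37 °C; CellTiter-Glo ATP luminescence after 20 min RT; AC50 by standard Hill fit.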

[17] = Cell Viability - SH-SY5Y (AID 544; active = well fitted curve in the direction sought with a large enough effect; an effect the other way counts as inactive or inconclusive;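 also: 0% = DMSO alone and -100% = 100 µM tamoxifen; nearly all actives have a fitted effect of over 55% in size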); conditions: SH-SY5Y neuroblastoma cell viability; viability change, negative = cytotoxic: at 92.2 µM (top of the series)
In short: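 SH-SY5Y, 1500 cells/well, 5 hr pre-incubation 37 °C; cpd 40 hr 37 °C; CellTiter-Glo 20 min RT; luminescence (ATP) read. qHTS concentration-response, Hill fit → AC50. Tamoxifen, doxorubicin as positive controls.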

[18] = Cell Viability - Renal Proximal Tubule (AID 545; active = well fitted curve in the direction sought with a large enough effect; an effect the other way counts as inactive or inconclusive;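 also: 0% = DMSO only and -100% = 100 µM tamoxifen; nearly all actives have a fitted effect of over 40% in size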)
In short: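 Luminescent ATP signal (CellTiter-Glo) served as the viability read-out after 40 hr compound exposure of freshly isolated rat proximal tubule cells at 37 °C. Concentration-dependent ATP loss was fitted with the Hill equation to give AC50.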

Cc1cnc(C(=O)NCCc2ccc(S(=O)(=O)NC(=O)NC3CCCCC3)cc2)cn1
inactive: outcome [1] | activity change, negative = inhibition ([2]; at 17.2 µM (top of the series)) -11% and -0.964% | activity change, negative = inhibition ([2]; at 38 µM (top of the series)) -4.17% | outcome [3] | outcome [4]

O=C1c2c(O)ccc(O)c2C(=O)c2c(NCCNCCO)ccc(NCCNCCO)c21
inactive: outcome [3] | Potency [5] > 46 µM and > 20.6 µM | outcome [4]

O=C(c1ccc(OCCN2CCCCC2)cc1)c1c(-c2ccc(O)cc2)sc2cc(O)ccc12
inactive: outcome [1] | outcome [3] | Potency [6] > 46 µM and > 20.6 µM | Potency [5] > 46 µM and > 20.6 µM

CCc1cccc2c3c([nH]c12)C(CC)(CC(=O)O)OCC3 (configuration not stated)
inactive: outcome [1] | activity change, negative = inhibition ([2]; at 17.2 µM (top of the series)) 12.2% | outcome [3]

Nc1ccn([C@H]2CC[C@@H](CO)O2)c(=O)n1
inactive: Potency [7] > 92 µM | Potency [8] > 92 µM | Potency [9] > 92 µM | Potency [10] > 92 µM | Potency [11] > 92 µM | Potency [12] > 92 µM | outcome [4] | activity change, negative = cytotoxicity [13] -5.12% | Potency [14] | outcome [15] | Potency [16] | Potency [17] | Potency [18]

O=C(CCCN1CCC(O)(c2ccc(Cl)cc2)CC1)c1ccc(F)cc1
inactive: outcome [1] | activity change, negative = inhibition ([2]; at 38 µM (top of the series)) -17.8% | outcome [3] | outcome [4]
